Reference: the supplement of paper PMC3334620
The full ranking holds about 33,000 sequences; the median of “E-score (-0.5 to 0.5)” is about -0.012, and the highest 2% start at about 0.29. This is one part of a sample in which the highest values are shown more often than they occur.

target: T1, Ybr033w (UniProt P38073); experiment: PBM E-score (8-mer binding enrichment) (E-score (-0.5 to 0.5)); higher = stronger / more preferred TF binding; settings: protein concentration: 200 nM; construct: GST-full length
T1 sequence: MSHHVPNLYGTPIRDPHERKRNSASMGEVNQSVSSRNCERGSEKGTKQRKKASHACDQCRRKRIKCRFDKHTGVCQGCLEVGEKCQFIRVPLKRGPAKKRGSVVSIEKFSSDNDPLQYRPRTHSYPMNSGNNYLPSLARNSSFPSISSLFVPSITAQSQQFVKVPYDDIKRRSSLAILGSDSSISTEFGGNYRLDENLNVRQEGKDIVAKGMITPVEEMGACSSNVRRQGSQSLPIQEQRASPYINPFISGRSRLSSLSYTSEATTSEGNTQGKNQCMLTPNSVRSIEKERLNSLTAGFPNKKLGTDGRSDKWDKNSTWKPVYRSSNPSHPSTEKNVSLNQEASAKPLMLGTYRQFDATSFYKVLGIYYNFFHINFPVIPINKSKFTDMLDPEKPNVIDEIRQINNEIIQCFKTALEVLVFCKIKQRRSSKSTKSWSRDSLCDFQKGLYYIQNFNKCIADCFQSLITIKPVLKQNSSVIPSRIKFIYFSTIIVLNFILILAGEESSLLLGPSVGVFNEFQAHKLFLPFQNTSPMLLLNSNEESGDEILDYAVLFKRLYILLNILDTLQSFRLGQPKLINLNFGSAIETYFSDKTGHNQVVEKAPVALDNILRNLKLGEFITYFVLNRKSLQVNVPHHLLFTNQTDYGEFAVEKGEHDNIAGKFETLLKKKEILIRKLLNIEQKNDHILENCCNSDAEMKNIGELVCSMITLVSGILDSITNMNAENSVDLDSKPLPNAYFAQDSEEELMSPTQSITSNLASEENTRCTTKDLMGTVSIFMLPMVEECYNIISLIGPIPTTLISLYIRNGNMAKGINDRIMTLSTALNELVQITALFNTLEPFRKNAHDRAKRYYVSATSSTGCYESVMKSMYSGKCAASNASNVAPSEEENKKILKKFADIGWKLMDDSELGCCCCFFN
Description: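 Universal 'all 10-mer' protein binding microarrays (Agilent AMADID 015681) probed with GST-tagged S. cerevisiae TFs (full-length or DBD) made by in vitro transcription/translation (PURExpress), about 100-200 nM. Bound TF was detected with fluorescent anti-GST. Each ungapped 8-mer (which stands for itself and its reverse complement) is scored by the PBM enrichment score (E-score), a modified Wilcoxon-Mann-Whitney statistic from -0.5 to +0.5, computed with the Universal PBM Analysis Suite. Scale: above 0.35 generally sequence-specific binding.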

Compared with CTCCACAA, GTCCACAA is lower in “PBM E-score” value: 0.0525 for the first, 0.0077 for the second.

First: GTCCAGAA
Second: TTCCAGAA
The “PBM E-score” value of the first is lower: -0.051 for the first, 0.294 for the second.

First: CTCCAGAA
Second: TTCCACAA
The “PBM E-score” value of the first is lower: -0.0883 for the first, 0.314 for the second.

Compared with ATGAAGAA, CTGAACAG is lower in “PBM E-score” value: 0.126 for the first, 0.00549 for the second.

Compared with GACGACAA, AACGACAA is lower in “PBM E-score” value: 0.293 for the first, 0.175 for the second.

First: CACGACAA
Second: GAAAGTAC
The “PBM E-score” value of the first is lower: -0.0495 for the first, 0.0791 for the second.

First: GACCATTA
Second: GACTTAAA
The “PBM E-score” value of the first is higher: 0.2 for the first, 0.0498 for the second.

First: GGTTAAGA
Second: TACTACCA
The “PBM E-score” value of the first is lower: 0.0725 for the first, 0.106 for the second.

Compared with ATCATTTA, GACATATA is lower in “PBM E-score” value: 0.336 for the first, 0.185 for the second.

Compared with ATCATTTC, AACATAAT is higher in “PBM E-score” value: 0.258 for the first, 0.295 for the second.

First: AACATAAC
Second: ATCATTAG
The “PBM E-score” value of the first is higher: 0.281 for the first, 0.16 for the second.

Going from AACATAAA to CTCATTAA, the “PBM E-score” value rises from 0.11 to 0.23.

First: CTCATTTA
Second: CACATATA
The “PBM E-score” value of the first is lower: 0.0742 for the first, 0.0859 for the second.

Compared with ATCATTAA, AACATATA is lower in “PBM E-score” value: 0.313 for the first, 0.298 for the second.

Going from AGTTGTAT to TGGCCTAA, the “PBM E-score” value falls from 0.0541 to -0.088.

First: ATGGCAAG
Second: GTCCTTGA
The “PBM E-score” value of the first is higher: -0.0226 for the first, -0.0584 for the second.

Compared with GACCTATC, AGCCACGA is lower in “PBM E-score” value: -0.0417 for the first, -0.228 for the second.

Compared with TCACACGA, CTACTAAC is higher in “PBM E-score” value: -0.00326 for the first, 0.222 for the second.

First: CAAGCGTA
Second: AACATTTA
The “PBM E-score” value of the first is lower: 0.093 for the first, 0.296 for the second.

Going from GACATTTA to AACATTTC, the “PBM E-score” value rises from -0.045 to 0.272.

Going from CCACTTGC to CCGCGCGG, the “PBM E-score” value rises from -0.0925 to 0.104.

First: AGATCGAG
Second: TACCAATA
The “PBM E-score” value of the first is higher: 0.0958 for the first, 0.0786 for the second.

Going from CCCATCAA to AACATCAA, the “PBM E-score” value rises from 0.101 to 0.319.

Going from GACATCAA to TCCATCAA, the “PBM E-score” value rises from 0.0415 to 0.312.

Going from ACCATCAA to CACATCAA, the “PBM E-score” value falls from 0.137 to 0.127.

Compared with AATGCCAA, CACCTCAC is lower in “PBM E-score” value: 0.112 for the first, 0.0264 for the second.

Compared with TCCTTTAA, ATGACTGG is lower in “PBM E-score” value: 0.132 for the first, -0.17 for the second.

First: GACTGCAC
Second: ATCAATTG
The “PBM E-score” value of the first is lower: -0.221 for the first, 0.252 for the second.

Going from ATCAATTA to ATCAATTC, the “PBM E-score” value falls from 0.365 to 0.125.

First: CTCAATAA
Second: ATCAATAG
The “PBM E-score” value of the first is lower: 0.12 for the first, 0.178 for the second.

First: AACAATTA
Second: AACAATTC
The “PBM E-score” value of the first is higher: 0.366 for the first, 0.205 for the second.

Going from ATCAATAA to AACAATTG, the “PBM E-score” value falls from 0.321 to 0.115.

First: CAGGAGGC
Second: CAATTGCC
The “PBM E-score” value of the first is lower: -0.202 for the first, 0.0461 for the second.

Compared with AATACTCG, CTGAGACC is lower in “PBM E-score” value: 0.22 for the first, -0.291 for the second.

First: CGTCTGGC
Second: ATACCATA
The “PBM E-score” value of the first is lower: 0.0541 for the first, 0.297 for the second.

Compared with ATACCATG, GTACCATA is higher in “PBM E-score” value: -0.0754 for the first, 0.00958 for the second.

Compared with ATCGAAAT, AATAAAGT is higher in “PBM E-score” value: 0.119 for the first, 0.265 for the second.

Compared with TTAAAGAA, GCAAAGTA is lower in “PBM E-score” value: 0.117 for the first, 0.113 for the second.

Compared with GTAAAGTA, ACAAAGTC is lower in “PBM E-score” value: 0.174 for the first, 0.0213 for the second.

Going from ACAAAGTA to CTAAAGAA, the “PBM E-score” value falls from 0.3 to 0.0669.

Compared with ATAAAGTA, ATAAAGTG is lower in “PBM E-score” value: 0.306 for the first, 0.244 for the second.

First: ATAAAGAA
Second: AGTAAGAA
The “PBM E-score” value of the first is higher: 0.291 for the first, 0.208 for the second.

Going from AACAGTGA to ATGTGCTA, the “PBM E-score” value rises from -0.0153 to 0.208.

Compared with GCTGCTCA, CTCTCTCC is lower in “PBM E-score” value: -0.11 for the first, -0.21 for the second.

Going from ACACTCAC to GACGCAGA, the “PBM E-score” value falls from 0.0907 to -0.127.

Going from ATAGCTAT to CTTATCCA, the “PBM E-score” value falls from 0.13 to 0.0666.

Going from CTTATCCC to GTTATCCA, the “PBM E-score” value rises from -0.16 to 0.0783.

First: ATTATCCC
Second: ATTATCCG
The “PBM E-score” value of the first is lower: 0.321 for the first, 0.469 for the second.

Going from ACTATCCG to ATTATCGG, the “PBM E-score” value falls from 0.16 to 0.0549.

Compared with ACTATCCC, ATTATCCA is higher in “PBM E-score” value: -0.24 for the first, 0.341 for the second.

First: ATTATCGC
Second: ATTATCGA
The “PBM E-score” value of the first is higher: 0.319 for the first, 0.0687 for the second.

Compared with ATTATCTG, AACCATAG is lower in “PBM E-score” value: 0.218 for the first, 0.0244 for the second.

First: CGTCAAAA
Second: ACACCAGA
The “PBM E-score” value of the first is higher: 0.108 for the first, 0.059 for the second.

Compared with GAGACGCC, AAATTTCG is higher in “PBM E-score” value: -0.0848 for the first, 0.139 for the second.

Compared with ACCTTTTA, ATCCACAC is higher in “PBM E-score” value: -0.0294 for the first, -0.00864 for the second.

Going from AGCTTGCC to AACAGGTG, the “PBM E-score” value rises from -0.231 to -0.0949.

Compared with CCACCTCA, AGGAGACT is higher in “PBM E-score” value: -0.134 for the first, -0.0682 for the second.

Going from ACGCCCCT to AAAGGAAT, the “PBM E-score” value rises from -0.389 to 0.0153.

Going from CAAAAAAG to ACCAAAAA, the “PBM E-score” value rises from 0.261 to 0.332.

Compared with ACCAAAAT, AGCAAAAC is lower in “PBM E-score” value: 0.111 for the first, 0.0585 for the second.

Compared with CCAAAAAC, CCCAAAAA is lower in “PBM E-score” value: 0.132 for the first, -0.19 for the second.

First: ACCAAAAC
Second: AGCAAAAA
The “PBM E-score” value of the first is lower: 0.0839 for the first, 0.319 for the second.

First: CAAAAAAA
Second: CCAAAAAA
The “PBM E-score” value of the first is lower: 0.293 for the first, 0.332 for the second.

Going from AGCAAAAT to CAAAAAAC, the “PBM E-score” value falls from 0.2 to 0.146.

First: GATATCGC
Second: GGCTTCGA
The “PBM E-score” value of the first is higher: 0.119 for the first, -0.138 for the second.

Compared with CTGTTCTA, GCGCGAGC is lower in “PBM E-score” value: -0.094 for the first, -0.21 for the second.

First: CCCTGCCC
Second: CCGCCAGA
The “PBM E-score” value of the first is lower: -0.376 for the first, -0.0108 for the second.

First: CTGTCTCC
Second: GCCAGTAC
The “PBM E-score” value of the first is higher: 0.00722 for the first, -0.0841 for the second.

Going from CGTTATGC to CTTTTGGC, the “PBM E-score” value falls from 0.0079 to -0.0369.

First: ATTATGTA
Second: ATATTATA
The “PBM E-score” value of the first is higher: 0.312 for the first, 0.227 for the second.

Compared with GCTATATA, ATTATGTG is lower in “PBM E-score” value: 0.194 for the first, 0.11 for the second.

Going from ATATTATG to ATTATGTC, the “PBM E-score” value falls from 0.315 to 0.17.

Going from AGTATATC to AGTATATA, the “PBM E-score” value rises from 0.213 to 0.389.

Compared with AGTATATG, ATATTATC is higher in “PBM E-score” value: 0.0561 for the first, 0.265 for the second.

Going from ACTATATC to ACTATATA, the “PBM E-score” value rises from 0.229 to 0.309.

Compared with ACTGGAAC, ACCCACCC is lower in “PBM E-score” value: 0.072 for the first, 0.0336 for the second.

Compared with AACGCGAT, TCTCTGCA is lower in “PBM E-score” value: 0.0217 for the first, -0.162 for the second.

Going from GCACTTCA to AGCGCTTC, the “PBM E-score” value falls from 0.0397 to 0.016.

Going from ACCATCAT to AGTGCTAC, the “PBM E-score” value falls from 0.0599 to -0.0555.

First: CCCGGGAG
Second: CGGCTCAA
The “PBM E-score” value of the first is lower: -0.0399 for the first, 0.103 for the second.

Going from CACTCGCA to ATTATAAG, the “PBM E-score” value rises from -0.00609 to 0.237.

Compared with ACTATATG, GTTATATA is lower in “PBM E-score” value: 0.256 for the first, 0.154 for the second.

ATTATATC and ATATTACA are the same in “PBM E-score” value: 0.256 for the first, 0.256 for the second.

Compared with CTTATATC, ATTATATG is higher in “PBM E-score” value: 0.146 for the first, 0.289 for the second.

Compared with ATATTACC, CTTATATA is higher in “PBM E-score” value: 0.227 for the first, 0.334 for the second.

Going from ATTATACA to ATATTACG, the “PBM E-score” value rises from 0.222 to 0.333.
